# Source: the supplement of paper PMC11219838
# Unmarked numbers belong to inactive results.
# Test system: Caenorhabditis elegans L1 (N2)
# Assay: survival and reproduction score of C. elegans L1 (0: 0-10 living worms, 1: 11-20, 2: 21-50, 3: >50, 4: overgrown) (score 0-4); higher = more worms, less nematicidal, active = 1 or less; extreme values may be limits of the assay
# Details: 60 µM; 6 days; temperature: 20 °C
# Protocol: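 DODA library (846 commercial 1,3,4- and 1,2,4-oxadiazole compounds plus commercial nematicide controls) screened at a single dose of 60 µM (0.6% DMSO) in 96-well plates, two biological replicates. Read-outs: C. elegans N2 L1 survival/reproduction score at day 6, 20 °C (0: 0-10 worms, 1: 11-20, 2: 21-50, 3: >50, 4: overgrown/starved). C. elegans daf-2 dauer, D. dipsaci and M. hapla J2 mobility at day 5, 20 °C, and P. penetrans mobility at day 5, 20 °C, each relative to DMSO controls. M. hapla egg hatching at day 12, 25 °C, relative to the mean of 8 DMSO wells on the same plate.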
row,SMILES,survival and reproduction score
1,c1cc(-c2noc(C34CC5CC(CC(C5)C3)C4)n2)ccn1,4
2,Cc1cccc(-c2noc(-c3cccc(Cl)c3)n2)c1,4
3,COc1cccc(-c2noc(COc3ccc(C)cc3)n2)c1,4
4,COc1ccc(C(=O)Nc2ccc(-c3nnc(SCc4ccccc4)o3)cc2)cc1,4
5,N#Cc1ccc(CSc2nnc(-c3ccncc3)o2)cc1,4
6,Cc1cc(Cl)ccc1OCc1nc(-c2ccc(F)cc2)no1,4
7,Cc1ccc(OCc2nc(-c3ccncc3)no2)c(Br)c1,3.5
8,Cn1cc(C(=O)CSc2nnc(-c3cccc(Cl)c3)o2)c2ccccc21,4
9,CCn1cc(C(=O)CSc2nnc(-c3ccccc3)o2)c2ccccc21,4
10,O=C(CSc1nnc(-c2ccccc2)o1)Nc1ccc2ccccc2c1,4
11,Cc1cccc(-c2nnc(SCC(=O)Nc3ccccc3C(C)C)o2)c1,4
12,Cc1ccc(CSc2nnc(-c3ccco3)o2)cc1,0 (active)
13,Brc1ccccc1-c1nc(-c2ccc3c(c2)OCO3)no1,4
14,CCCc1nnc(SCc2nnc(-c3ccccc3)o2)o1,4
15,COC(=O)c1ccc(CSc2nnc(-c3ccncc3)o2)cc1,4
16,Cc1ccoc1-c1nnc(-c2ccco2)o1,3.5
17,COc1nc(-c2ccc(C)cc2)ccc1-c1noc(C)n1,4
18,COc1ccccc1-c1nc(-c2ccc(Br)cc2)no1,4
19,Brc1ccc(-c2nc(-c3ccncc3)no2)cc1,0 (active)
20,Cc1cccc(-c2noc(COc3ccc(C)c(C)c3)n2)c1,4

row,SMILES,survival and reproduction score
1,COc1ccc(NC(=O)CSc2nnc(-c3ccccc3C)o2)cc1,4
2,O=C(CSc1nnc(-c2cc3ccccc3o2)o1)NC1CC1,4
3,N#Cc1ccccc1CSc1nnc(-c2ccco2)o1,4
4,C=CCOc1ccc(-c2nc(-c3cccnc3)no2)cc1,0 (active)
5,CCOc1cc(-c2nc(-c3ccccc3OC)no2)cc(OCC)c1OCC,4
6,CC(C)Oc1ccc(-c2nc(-c3ccccn3)no2)cc1,0 (active)
7,O=C(CSc1nnc(-c2ccco2)o1)Nc1ccc(Br)cn1,4
8,O=C(Nc1ccc(-c2noc(-c3ccc(Cl)cc3)n2)cc1)c1ccco1,0 (active)
9,O=C(CSc1nnc(-c2ccccc2)o1)N1CCc2ccccc21,4
10,O=C(CSc1nnc(-c2ccco2)o1)Nc1ccc(F)cc1,3.5
11,CC(C)(C)c1ccc(-c2nc(-c3ccncc3)no2)cc1,0 (active)
12,CCNC(=O)c1ccccc1-c1nc(-c2ccccc2)no1,4
13,Cc1ccc(NC(=O)CSc2nnc(-c3ccccc3)o2)cc1C,4
14,CC(C)CCC(=O)Nc1ccccc1-c1nc(-c2ccccn2)no1,2
15,Clc1ccccc1OCc1nc(-c2cccs2)no1,4
16,CCc1ccc(OCc2nc(-c3ccc(C)cc3)no2)cc1,2
17,Cc1cc(C)c(CSc2nnc(-c3ccccc3)o2)c(C)c1,4
18,CC1CC(C)CN(C(=O)CSc2nnc(-c3ccccc3)o2)C1 (stereo not given),4
19,COc1nc2ccc(C)cc2cc1-c1noc(-c2cccnc2)n1,4
20,Cc1ccc(-c2nc(-c3ccccc3)no2)cc1,0.5 (active)
